# Laboratory results: paper PMC12431657, “Discovery and mechanistic insights of dibenzoylmethane as a broad spectrum inhibitor of coronavirus” (PLOS Pathogens, 2025)
# System: HCoV-229E
# Set-up: species or system Huh-7
# Details: 24 h, 10 µM; inhibitor
smiles,measurement,value
C=C1C(=O)O[C@@H]2[C@H]3O[C@]3(C)CC/C=C(\C)CC[C@@H]12 [Parthenolide],229E Inhibition rate,24.7
